According to the supplement of paper PMC12282887:
± gives the standard deviation of the averaged measurements.

Key:
Test in all cases: promoter activity interaction Z-score (Lux/OD deviation from empty-vector control); higher = stronger promoter induction by the compound
[1] = system: E. coli BW25113 robp lux reporter
Procedure, shortened: (§1)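 E. coli BW25113 (wild type or marA, soxS or rob deletion) carrying low-copy luxCDABE promoter reporters grew in 40 µl LB Lennox in 384-well plates at 37°C. Each compound was tested at four 1:2 dilutions in biological duplicates. OD600 and luminescence were read every 30 min for 12 h. Areas were taken over 0–8 h (wild type) or 1–9 h (mutants), and wells below 10% of median growth area were removed. The score is the Z-transformed residual of growth-normalised luminescence fitted against the empty-vector control.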

[2] = system: E. coli BW25113 soxSp lux reporter
Procedure, shortened: as §1

[3] = system: E. coli BW25113 tolCp lux reporter
Procedure, shortened: as §1

[4] = 0.62 µg/ml, genetic background: wild type
[5] = 0.62 µg/ml, genetic background: ΔmarA
[6] = 0.62 µg/ml, genetic background: Δrob
[7] = 0.62 µg/ml, genetic background: ΔsoxS
[8] = 1.2 µg/ml, genetic background: wild type
[9] = 1.2 µg/ml, genetic background: ΔmarA
[10] = 1.2 µg/ml, genetic background: Δrob
[11] = 1.2 µg/ml, genetic background: ΔsoxS
[12] = 2.5 µg/ml, genetic background: wild type
[13] = 2.5 µg/ml, genetic background: ΔmarA
[14] = 2.5 µg/ml, genetic background: Δrob
[15] = 2.5 µg/ml, genetic background: ΔsoxS
[16] = 5 µg/ml, genetic background: wild type
[17] = 5 µg/ml, genetic background: ΔmarA
[18] = 5 µg/ml, genetic background: Δrob
[19] = 5 µg/ml, genetic background: ΔsoxS

CN[C@@H]1[C@H](O)[C@H](NC)[C@H]2O[C@@]3(O)C(=O)C[C@@H](C)O[C@H]3O[C@@H]2[C@H]1O [Spectinomycin]
promoter activity interaction Z-score [1, 4]: 0.57 ± 0.013 | promoter activity interaction Z-score [1, 5]: 0.679 ± 0.25 | promoter activity interaction Z-score [1, 6]: 0.28 ± 0.54 | promoter activity interaction Z-score [1, 7]: 0.0239 ± 0.071 | promoter activity interaction Z-score [1, 8]: 1.23 ± 0.055 | promoter activity interaction Z-score [1, 9]: 1.12 ± 1 | promoter activity interaction Z-score [1, 10]: 0.344 ± 1.1 | promoter activity interaction Z-score [1, 11]: 0.459 ± 0.35 | promoter activity interaction Z-score [1, 12]: 1.05 ± 0.45 | promoter activity interaction Z-score [1, 13]: -0.18 ± 0.022 | promoter activity interaction Z-score [1, 14]: -0.207 ± 0.35 | promoter activity interaction Z-score [1, 15]: -0.519 ± 0.17 | promoter activity interaction Z-score [1, 16]: 1.2 ± 0.5 | promoter activity interaction Z-score [1, 17]: 1.72 ± 1.6 | promoter activity interaction Z-score [1, 18]: 0.387 ± 0.033 | promoter activity interaction Z-score [1, 19]: 0.464 ± 0.086 | promoter activity interaction Z-score [2, 4]: -0.101 ± 0.17 | promoter activity interaction Z-score [2, 5]: -0.203 ± 0.0084 | promoter activity interaction Z-score [2, 6]: -0.117 ± 0.15 | promoter activity interaction Z-score [2, 7]: -0.425 ± 0.2 | promoter activity interaction Z-score [2, 8]: -0.0613 ± 0.16 | promoter activity interaction Z-score [2, 9]: -0.366 ± 0.011 | promoter activity interaction Z-score [2, 10]: -0.175 ± 0.039 | promoter activity interaction Z-score [2, 11]: -0.141 ± 0.26 | promoter activity interaction Z-score [2, 12]: -0.0221 ± 0.0045 | promoter activity interaction Z-score [2, 13]: -0.26 ± 0.096 | promoter activity interaction Z-score [2, 14]: -0.323 ± 0.11 | promoter activity interaction Z-score [2, 15]: -0.283 ± 0.26 | promoter activity interaction Z-score [2, 16]: 0.172 ± 0.16 | promoter activity interaction Z-score [2, 17]: -0.231 ± 0.12 | promoter activity interaction Z-score [2, 18]: -0.25 ± 0.12 | promoter activity interaction Z-score [2, 19]: -0.213 ± 0.14 | promoter activity interaction Z-score [3, 4]: 0.361 ± 0.53 | promoter activity interaction Z-score [3, 5]: 0.711 ± 0.34 | promoter activity interaction Z-score [3, 6]: 0.221 ± 0.16 | promoter activity interaction Z-score [3, 7]: -0.376 ± 0.49 | promoter activity interaction Z-score [3, 8]: -0.382 ± 0.52 | promoter activity interaction Z-score [3, 9]: -0.763 ± 0.28 | promoter activity interaction Z-score [3, 10]: -0.313 ± 0.84 | promoter activity interaction Z-score [3, 11]: 0.357 ± 0.55 | promoter activity interaction Z-score [3, 12]: -0.207 ± 0.26 | promoter activity interaction Z-score [3, 13]: -0.0988 ± 1.2 | promoter activity interaction Z-score [3, 14]: -0.56 ± 0.75 | promoter activity interaction Z-score [3, 15]: 0.223 ± 0.16 | promoter activity interaction Z-score [3, 16]: 0.269 ± 0.23 | promoter activity interaction Z-score [3, 17]: -0.244 ± 0.4 | promoter activity interaction Z-score [3, 18]: -0.307 ± 0.99 | promoter activity interaction Z-score [3, 19]: 0.299 ± 0.054
